Source: PubChem BioAssay
NLRP3 yeast inh – NALP3 inflammasome inhibitors in reconstituted yeast, primary screen, luminescence, uHTS; 330,000 tested, 0.39% active; inhibition, % at 10 µM; Yeast reconstituted NLRP3/ASC/caspase-1, beta-gal luminescence, 24 h;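 active means inhibition of 50% or more; inactive means inhibition below 50%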;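 further: plate controls were induced DMSO wells for no effect and uninduced yeast grown without galactose for full effect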
TIM10 inh – growth inhibitors of isogenic TIM10 control yeast, primary screen, counter-screen for tim10-1 yeast inhibitor project, luminescence, uHTS. S. cerevisiae TIM10 strain growth, BacTiter-Glo luminescence, 24 h. inhibition, % at 10 µM. 330,000 tested, 1.4% active. AID 463195, 2010;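 active means inhibition of 40% or more at the single tested concentration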;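 further: wild-type TIM10 isogenic control strain grown at permissive 25 °C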
tim23-1 inh – growth inhibitors of tim23-1 mutant yeast, primary screen, luminescence, uHTS; S. cerevisiae tim23-1 growth, BacTiter-Glo luminescence, 24 h; AID 463212, 2010; inhibition, % at 20 µM; 330,000 tested, 1.3% active;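 active means growth inhibition of the mutant yeast at or above 50%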;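 further: temperature-sensitive mutant grown at 25 °C; plate controls were DMSO-treated mutant yeast for no effect and medium wells lacking yeast for full effect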
NALP1 yeast inh – NALP1 inflammasome inhibitors in reconstituted yeast, colorimetric, S. cerevisiae, triplicate retest; 280,000 tested, 0.61% active; S. cerevisiae NALP1/ASC/caspase-1 growth, X-gal OD620, 72 h; inhibition, % at 10 µM; AID 2071, 2009; in the data active means inhibition mostly above about 24%, no sharp cut-off; inactive means mostly below about 32%
tim10-1 inh – growth inhibitors of tim10-1 mutant yeast, primary screen, luminescence, uHTS; S. cerevisiae tim10-1 ts strain growth, BacTiter-Glo, 24 h; inhibition, % at 20 µM; 330,000 tested, 2.2% active;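 active means inhibition of at least 40%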;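 further: mutant grown at 25 °C; 0% = DMSO wells with yeast and 100% = wells holding no yeast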
tim10-1 conf – growth inhibitors of tim10-1 mutant yeast, confirmation, single concentration, luminescence, S. cerevisiae; shares compounds with tim10-1 inh; S. cerevisiae tim10-1 ts strain growth, BacTiter-Glo, 24 h; inhibition, % at 20 µM; 7,400 tested, 56% active;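 active means inhibition of yeast growth at or above a set limit in either of two repeat tests at 20 µM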;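 further: tim10-1 mutant grown at permissive 25 °C to find synthetic lethal compounds; 0% = DMSO yeast wells and 100% = medium wells without yeast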
TIM10 conf – growth inhibitors of wild-type TIM10 yeast, confirmation, counter-screen for tim10-1 synthetic lethality project, single concentration, luminescence, S. cerevisiae | inhibition, % at 10 µM | 4,600 tested, 63% active | S. cerevisiae tim10 strain growth, BacTiter-Glo luminescence, 24 h | shares compounds with TIM10 inh | AID 463215, 2010;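 active means inhibition of yeast growth at or above a set limit in either of two replicates at 10 µM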;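 further: this counterscreen used the strain with wild-type TIM10; 0% = yeast with DMSO and 100% = medium wells lacking yeast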
tim23-1 conf – tim23-1 mutant yeast growth inhibitors, confirmation, luminescence, single concentration; shares compounds with tim23-1 inh; S. cerevisiae tim23-1 growth, BacTiter-Glo luminescence, 24 h; inhibition, % at 20 µM; 4,400 tested, 83% active; AID 463218, 2010;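 active means inhibition above about 39% in either of two replicate wells at 20 µM, limit read from the data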;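 further: temperature-sensitive tim23-1 mutant grown at 25 °C; 0% = DMSO wells with yeast and 100% = medium wells without yeast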
Active calls of the source: *; · = no result given. In the library only some 4.1% were active in any assay of this set; here they are far more common.

SMILES | NLRP3 yeast inh | TIM10 inh | tim23-1 inh | NALP1 yeast inh | tim10-1 inh | tim10-1 conf | TIM10 conf | tim23-1 conf
C=CCn1c(SCC(=O)N(CCOC)c2c(N)n(CC(C)C)c(=O)[nH]c2=O)nc2ccccc21 | 16 | 9 | -10 | · | -20 | · | · | ·
Cc1ccc(-c2cc(C(=O)N3CCN(c4ccc(F)cc4)CC3)c3ccccc3n2)o1 | 17 | 27 | 51* | 5 | 44* | 26 | · | 44*
COc1ccc2c(c1)CCC/C2=N/OC(=O)c1ccccc1OC | 17 | 24 | 43 | 13 | 28 | · | · | ·
COc1ccc(-c2oc3ccccc3c(=O)c2OCC(=O)O)cc1 | 16 | -6 | 13 | -23 | -1 | · | · | ·
COc1ccc(-c2nnc(N3CCCCC3)c3ccccc23)cc1 | 6 | 29 | 60* | 1 | 51* | 47* | · | 55*
COc1ccccc1-n1cnc2cc(NCc3cccs3)ccc21 | 18 | 45* | 56* | -7 | 45* | 27 | -18 | 71*
CCOc1ccc(Br)cc1C1=NN(C(C)=O)C(c2ccc([N+](=O)[O-])s2)O1 (stereo unspecified) | 16 | 45* | 83* | 8 | 64* | 71* | 55* | 65*
O=C(OCn1ncc(Br)c(Br)c1=O)c1ccc(F)cc1 | 1 | 71* | 55* | 9 | 73* | 65* | -14 | 38
COC(=O)N/N=C/c1sc(N2CCCCC2)nc1-c1cccs1 | 13 | 33 | 53* | 28 | 45* | 33* | · | 47*
Cc1ccc(CNC(=O)c2ccc(Cl)c(S(=O)(=O)N3CCCCC3)c2)cc1 | 2 | -9 | 3 | · | 20 | · | · | ·
N/C(=N\OC(=O)c1cc(-c2ccccc2)nc2ccccc12)c1cccnc1 | -19 | 71* | 80* | 29 | 52* | 66* | 77* | 30
O=C(NC(=S)N(CCc1ccccc1)CCc1ccccc1)c1ccco1 | 8 | 42* | 51* | 19 | 49* | 44* | -10 | 51*
O=C(Nc1nc(-c2ccccn2)cs1)c1ccco1 | -4 | 3 | -29 | 9 | 13 | · | · | ·
OC(CN1CCN(c2ccccn2)CC1)Cn1c2ccc(Cl)cc2c2cc(Cl)ccc21 (stereo unspecified) | 31 | -28 | 55* | -2 | 47* | 21 | · | -39
CN(c1ccccc1)S(=O)(=O)c1ccc(NC(=S)NC(=O)c2ccccc2)cc1 | 1 | 6 | 13 | 28 | 19 | · | · | ·
O=C(/C=C/c1c(Cl)cccc1Cl)n1cccn1 | 17 | 41* | 60* | 3 | 56* | 57* | 55* | 85*
O=C(Nc1nnc(Cc2ccccc2)s1)c1ccco1 | 21 | 34 | 54* | 0 | 50* | 29* | · | 43*
CCN(CC)C(=O)C(=O)N/N=C/c1ccc(C(=O)O)cc1 | -5 | 5 | 11 | 15 | -5 | · | · | ·
O=C(COC(=O)c1c(F)cccc1Cl)NC(=O)Nc1ccc2c(c1)OCCO2 | 12 | 2 | 13 | · | 3 | · | · | ·
COc1ccc(-c2nn(CCC#N)cc2C=C(C#N)C#N)cc1 | 13 | 30 | 28 | · | 17 | · | · | ·
O=C(NC(=S)Nc1ccccc1N1CCOCC1)c1cccs1 | -37 | 57* | 59* | 16 | 52* | 36* | 38* | 60*
CC1=C(C)/C(=N\OS(=O)(=O)c2ccccc2)C=CC1=O | 36 | 95* | 50* | 7 | 94* | 93* | 9 | 94*
COC(=O)CCCC1=CC2=CC(=O)C(C)(OC(=O)c3cccs3)C(=O)C2=CN1C1CC1 (stereo unspecified) | 18 | 2 | 16 | · | 3 | · | · | ·
COc1ccccc1CNC(=O)COC(=O)c1nc(Cl)ccc1Cl | 10 | 3 | 7 | · | 27 | · | · | ·
O=C(COc1ccc(Cl)cc1Cl)Nc1ccccn1 | 16 | 26 | 58* | -3 | 47* | 49* | · | 47*
SMILES | NLRP3 yeast inh | TIM10 inh | tim23-1 inh | NALP1 yeast inh | tim10-1 inh | tim10-1 conf | TIM10 conf | tim23-1 conf
COC(=O)N/N=C/c1c(C)c(C(=O)c2ccc(F)cc2)n2ccccc12 | 33 | 22 | 26 | 36 | 30 | · | · | ·
CCOC(=O)c1ccc(NC(=O)Nc2ncc(Cl)cc2Cl)cc1 | 14 | 76* | 56* | · | 70* | 78* | 76* | 69*
Cc1cc(C)c2c(-n3cccc3)c(C(=O)NNS(=O)(=O)c3ccc(Br)cc3)sc2n1 | -1 | 41* | 49 | 7 | 41* | 44* | 21 | ·
Cc1cc(NCc2ccncc2)ccc1Br | -2 | 2 | -8 | 17 | -2 | · | · | ·
CS/C(N)=N/N=C/c1cc(Br)cc(Br)c1O | 35 | 71* | 76* | 7 | 47* | 61* | 61* | 79*
O=C(NCc1cccs1)C1CC(=O)N(Cc2ccccc2)C1 (stereo unspecified) | -1 | -2 | 5 | · | 1 | · | · | ·
CCCc1nc2oc3cc(OC)ccc3c(=O)c2c(=O)n1Cc1ccco1 | -1 | -17 | 0 | 12 | 22 | · | · | ·
O=C(Nc1nc(-c2ccccn2)cs1)c1ccc(Br)s1 | 15 | 23 | 56* | 13 | 53* | 34* | · | 47*
C[C@@]12CCC=C[C@H]1[C@H](c1ccccc1Br)N(Cc1ccccc1)C2=O | · | 40* | 63* | · | 43* | 51* | 48* | 55*
Nc1cc(Cl)ccc1N1CCCCCC1 | 18 | -7 | 12 | -14 | 9 | · | · | ·
Cn1cnnc1SCC(=O)Nc1ncc(C(F)(F)F)cc1Cl | -2 | -12 | 7 | 14 | -11 | · | · | ·
O=C(CN(CCc1ccccc1)S(=O)(=O)c1ccc(Cl)cc1)N/N=C/c1ccccc1C(=O)O | 21 | 19 | 21 | -3 | 18 | · | · | ·
CNC(=S)/N=C/NOCc1c(Cl)cccc1Cl | -16 | 53* | 54* | 21 | 63* | 55* | 54* | 60*
CCOC(=O)Nc1sc(C)nc1-c1ccccc1 | -7 | -7 | 0 | -43 | -21 | · | · | ·
Cc1occc1-c1nnc(-c2cc([N+](=O)[O-])cc([N+](=O)[O-])c2)o1 | 28 | 56* | 83* | 5 | 73* | 69* | 52* | 69*
